HSP90 inh: HSP90 refolding inhibition in rabbit reticulocyte lysate. luciferase refolding luminescence, 3 h. inhibition, % at 5.6 µM. hit rate 0.91% among 290,000. AID 1789;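 active means inhibition above the screen-wide mean plus 3 SD, computed separately per campaign, cut at about 16% in these data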;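 further: inhibitors lower the luminescence because luciferase stays unfolded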
HSF-1 act: increases HSF-1 driven luciferase reporter signal; NIH3T3-HGL HSF-1 luciferase reporter, MG132, 8 h; 100% = twice DMSO control signal; activation, % at 9 µM; hit rate 1.7% among 300,000;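 active means mean replicate activation of at least 50% with a set share of replicates each reaching 50%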
HSF1 inhib: HSF1 inhibition. hit rate 0.77% among 300,000. activity change, negative = inhibition, % at 7.5 µM (by protocol). NIH3T3-HGL HSE-luciferase, MG132-induced, luminescence 8 h; active compounds read low;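 active means more than half of replicate wells show activity change below -50%, luminescence cut by over half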;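 further: luciferase reports HSF-1 transcriptional activity via heat shock element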
FXN GAA850 act: frataxin GAA850 promoter activation | HEK293 lucGAA850 FXN promoter luciferase reporter, 24 h; percent of 10 µM SAHA response | activation, % at 6 µM | hit rate 0.56% among 360,000;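 active means activation above the average of all compounds screened plus 3 SD, cutoff fixed separately per campaign, cut at about 7.5% in these data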
AHR act: activators of human aryl hydrocarbon receptor. hit rate 2.5% among 320,000. AHR-responsive luciferase reporter cells, luminescence. AID 2796. activation, % at 5 µM. P35869; in the data active means activation above about 47%
NR0B1 inh: NR0B1 (DAX1) inhibition; HEK293 Gal4-DAX1 luciferase reporter, luminescence; P51843; inhibition, % at 6.75 µM; hit rate 0.99% among 340,000; AID 504766;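 active means inhibition above the mean over all tested compounds plus 3 SD, cut at about 4.2% in these data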;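 further: inhibition shows as a rise in luminescence from relieved DAX1 repression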
Target sequence (P51843 207-470 limits assumed): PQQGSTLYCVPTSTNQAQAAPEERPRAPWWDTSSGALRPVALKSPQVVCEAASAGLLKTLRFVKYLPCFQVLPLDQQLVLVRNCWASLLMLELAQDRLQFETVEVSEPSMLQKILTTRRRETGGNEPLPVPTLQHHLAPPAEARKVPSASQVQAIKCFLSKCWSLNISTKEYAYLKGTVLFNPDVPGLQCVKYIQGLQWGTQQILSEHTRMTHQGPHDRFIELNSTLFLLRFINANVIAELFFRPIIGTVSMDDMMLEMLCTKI
AHR act confirm: human AHR activation, confirmation; shares compounds with AHR act; AID 2845; human cells, AHR-responsive luciferase reporter, luminescence; hit rate 87% among 2,300; activation, % at 9 µM; in the data active means activation above about 49%;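 further: HepG2 hepatoma cells carrying a DRE-driven firefly luciferase reporter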
PXR act counter: activates human PXR in AHR activator counter-screen. shares compounds with AHR act. cell-based PXR reporter, luciferase luminescence. hit rate 88% among 2,300. activation, % at 11.6 µM. AID 434939; in the data active means activation above about 11%;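 further: human hepatoma DPX-2 cells expressing full-length human PXR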
Large screens that a line does not name were inactive (follow-up assays come after a bar, where shown). Only some compounds are listed: those with a hit (about 5.9% of all), similar ones and a draw of the others.

COC(=O)c1c(NC(=O)CN2CCC3(O)CCCCC3C2c2ccc(F)cc2)sc(C)c1C (stereo not given)	none
Cc1cc(C)nc(NS(=O)(=O)c2ccc(NCN3C(=O)c4ccccc4C3=O)cc2)n1	none (no result: HSP90 inh, HSF-1 act, HSF1 inhib, AHR act)
COc1cccc(NC(=S)Nc2cccc3ccccc23)c1	AHR act 87.7 | AHR act confirm inactive | PXR act counter 105.3
COC(=O)C1=CN(Cc2ccc(OC)c(OC)c2)C=C(C(=O)OC)C1c1cccc(OC)c1OC	none
Cc1cc(C)cc(C(=O)NCc2ccc3c(c2)OCO3)c1	AHR act 106 | AHR act confirm 75 | PXR act counter 52
COC(=O)c1ccccc1NC(=O)c1cc2ccccc2o1	none
CCOc1ccc(N=C2SC(C(=O)Nc3ccccc3C#N)C(N)=C2C(=O)Nc2ccc(Cl)cc2)cc1 (stereo not given)	AHR act 86 | AHR act confirm 71 | PXR act counter inactive
CC(=O)Nc1c(Br)cc2c(c1Br)Cc1cc(Br)ccc1-2	none (no result: HSP90 inh, HSF-1 act, HSF1 inhib, AHR act)
N/C(Cc1nc(-c2ccc(Cl)cc2)cs1)=N/O	none
Cc1ccc(NC(=O)c2oc3ccccc3c2C)nc1	HSF-1 act 56, AHR act 139 | AHR act confirm 141 | PXR act counter 14
COc1ccc(Cl)cc1C(=O)Nc1ccc2c(c1)OCO2	AHR act 92 | AHR act confirm 105 | PXR act counter 81
O=c1cc(-c2ccc3c(c2)OCO3)oc2ccccc12	AHR act 104.4 | AHR act confirm 142.5 | PXR act counter 79.1
N#C/C(=C/c1cccs1)c1nc2ccccc2[nH]1	HSF-1 act inconclusive, AHR act 117 | AHR act confirm 125 | PXR act counter 22
OCc1ccccc1O[C@@H]1O[C@H](CO)[C@@H](O)[C@H](O)[C@H]1O	none
Cc1c(C(=O)Nc2ccc(N3CCOCC3)cc2)oc2ccccc12	AHR act 85 | AHR act confirm 131 | PXR act counter 19
CC(=O)Nc1cccc(-c2cc(NC(C)=O)c3ncc(-c4ccc(C(C)=O)cc4)n3c2)c1	none (no result: HSP90 inh, HSF-1 act, HSF1 inhib, AHR act, NR0B1 inh)
CCOc1ccccc1NC(=O)NCc1ccc2c(c1)OCO2	AHR act 97 | AHR act confirm 74 | PXR act counter 40
Cc1ccc(C)c(SCC(=O)N(C)CC(=O)Nc2ccc(N3CCOCC3)cc2)c1	none (no result: HSP90 inh)
O=C(CN1CCOCC1)Nc1nc2ccc([N+](=O)[O-])cc2s1	AHR act 133.1 | AHR act confirm 91.1
Cc1cccc(CCNC(=O)Cc2ccc(NC3=NC4CS(=O)(=O)CC4S3)cc2)c1 (stereo not given)	none
COc1cccc(OC)c1C(=O)Nc1nc2ccc([N+](=O)[O-])cc2s1	AHR act 80.9 | AHR act confirm 74.5 | PXR act counter inactive
C(#Cc1ccccc1)C[N+]1(CC#Cc2ccccc2)CCCCC1	none
O=C1C=C(NCc2ccc(Cl)cc2)CCC1	none
O=C(c1ccco1)N1CCN(C(=S)Nc2ccccc2C(F)(F)F)CC1	none
CCCc1nc(NCc2ccncc2)c2nnn(Cc3ccccc3F)c2n1	AHR act 81 | AHR act confirm 61 | PXR act counter 116
O=C(NNC(=O)c1ccccc1-n1cccc1)c1ccc(F)cc1	AHR act 90 | AHR act confirm 101 | PXR act counter 43
Cc1cc(NC(=O)CCC(=O)N(c2ccc(F)cc2)C(C(=O)NC2CCCC2)c2ccncc2)no1 (stereo not given)	AHR act 91 | AHR act confirm 81 | PXR act counter 21
O=C(N/N=C/c1ccc2c(c1)OCO2)c1ccc2c(c1)OCO2	AHR act 115 | AHR act confirm 93 | PXR act counter 25
O=C(CSc1nc2ccccc2[nH]1)NC(=O)NCc1ccco1	none
COc1ccc(-n2ccnc(SCC(=O)NC3CCCC3)c2=O)cc1	none
CCCc1nn(C)c(C(=O)Nc2ccc(Cl)cc2)c1Cl	AHR act 88 | AHR act confirm 126 | PXR act counter 24
COc1ccc2nc(NC(=O)c3ccccc3O)sc2c1	HSF-1 act 102.8, AHR act 130.0 | AHR act confirm inactive | PXR act counter 32.6
Cc1c(/C(Cc2ccccc2)=N/O)c2ccccc2n1C	AHR act 88.4 | AHR act confirm 111.1 | PXR act counter 178.2
Cc1ccc(CNC(=O)CN2NS(=O)(=O)c3ccccc3C2=O)cc1	none (no result: HSP90 inh, HSF-1 act, HSF1 inhib, AHR act)
C/C(=C\C(=S)Nc1ccccc1)Nc1cccc2ccccc12	AHR act 93.6 | AHR act confirm inactive | PXR act counter 17.5
O=C(Cn1ccccc1=O)NCc1ccc(F)cc1	none
COc1ccc(NC(=O)c2ccc(N3CCCC3=O)cc2)cc1Cl	none (no result: HSP90 inh, HSF-1 act, HSF1 inhib)
COc1cccc(-n2c(N)c(-c3nc4ccccc4[nH]3)sc2=S)c1	HSF1 inhib -55, AHR act 89 | AHR act confirm 130 | PXR act counter 97
CCOc1ccc(OCC)c(NC(=O)c2[nH]c(C)c(C(C)=O)c2C)c1	AHR act 79.7 | AHR act confirm 94.6 | PXR act counter 18.8
CCn1c(SCC(=O)NCCc2ccccc2)nc2c([nH]c3ccccc32)c1=O	AHR act 108.6 | AHR act confirm 86.4 | PXR act counter 168.3
COc1ccc(OC2C(=O)N(Cc3ccc(F)cc3)C2c2ccc(OC)c(OC)c2)cc1 (stereo not given)	none
Cc1ncc(CO)c(/C=N/Nc2ccc(C(F)(F)F)cn2)c1O	AHR act 81 | AHR act confirm inactive | PXR act counter 15
C(=N\Nc1ncnc2sc3c(c12)CCC3)/c1ccncc1	AHR act 81 | AHR act confirm 124 | PXR act counter 29
COc1ccc(N2CCN(c3cc(C)c4cccc(C)c4n3)CC2)cc1	AHR act 129 | AHR act confirm 95 | PXR act counter 13
Cc1c(NC(=O)CN2c3ccccc3CC2C)c(=O)n(-c2ccccc2)n1C (stereo not given)	none
CCc1cccc(C)c1NC(=O)C1CCCO1 (stereo not given)	none
CCNC(=S)Nc1ccc(Cl)c([N+](=O)[O-])c1	AHR act 99.0 | AHR act confirm 50.2 | PXR act counter 17.6
CC(C)CC(=O)c1c(O)c(C=O)c(O)c2c1O[C@@]1(C)[C@@H](C2)C[C@H]2C[C@@H]1C2(C)C	none (no result: HSP90 inh, HSF-1 act, HSF1 inhib)
Cc1cc(C)cc(NC(=O)C2CCCN(c3nc(C)cc(C)n3)C2)c1 (stereo not given)	none
Cn1c(SCC(=O)NCCc2ccccc2)ncc(C(=O)Nc2ccccc2)c1=O	none (no result: HSP90 inh)
CCN(/N=C/C=C/c1ccccc1)c1cc(=O)n(C)c(=O)[nH]1	HSF-1 act 69, AHR act 132 | AHR act confirm inactive | PXR act counter inactive
Cc1nc(C)c(C(=O)N/N=C/c2cn(C)c3ccccc23)s1	AHR act 96.9 | AHR act confirm 62.5 | PXR act counter 22.8
Cc1ccc(C)c(C(=O)O/N=C(\N)c2ccc(Br)cc2)c1	AHR act 95.0 | AHR act confirm 117.7 | PXR act counter 15.1
